Out of some 5,500 compounds screened, about 2,000 (36%) were called active. Not shown: some 18% with an inconclusive outcome. Cut-off read from the data, not from the text of the source: active = normalized growth mostly below about 0.91 (no sharp cut-off); inconclusive = no clear call, values can overlap the other calls; inactive = mostly above about 0.92. Some of the results follow.
Test: chemical genetic growth profiling, strain panel (AID 1159580);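 note: tested at 20 µM; growth read once vehicle control cultures reached saturation at 30 °C; 1 = growth at the plate median or of vehicle wells; lower values mean less growth of the strain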
Settings: S. cerevisiae deletion strains, growth OD

Measured: normalized growth

CC(O)(P(=O)(O)O)P(=O)(O)O
inactive: locus YAL021C, strain ccr4, hits give low values 1.03 | locus YAL026C, strain drs2, hits give low values 0.993 | locus YAL030W, strain snc1, hits give low values 0.993 | locus YBL061C, strain skt5, hits give low values 0.993 | locus YBR009C, strain hhf1, hits give low values 0.976 | locus YBR023C, strain chs3, hits give low values 0.99 | locus YBR171W, strain sec66, hits give low values 0.992 | locus YBR231C, strain swc5, hits give low values 0.992 | locus YBR279W, strain paf1, hits give low values 0.997 | locus YCL011C, strain gbp2, hits give low values 0.99 | locus YCL016C, strain dcc1, hits give low values 0.988 | locus YCL061C, strain MRC1, hits give low values 1 | locus YCL069W, strain vba3, hits give low values 0.992 | locus YCR088W, strain abp1, hits give low values 0.989 | locus YDL005C, strain med2, hits give low values 1 | locus YDL040C, strain nat1, hits give low values 0.997 | locus YDR001C, strain nth1, hits give low values 0.988 | locus YDR069C, strain doa4, hits give low values 0.978 | locus YDR137W, strain rgp1, hits give low values 1 | locus YDR159W, strain sac3, hits give low values 0.955 | locus YDR195W, strain ref2 0.93 | locus YDR297W, strain sur2, hits give low values 0.993 | locus YDR334W, strain swr1, hits give low values 0.987 | locus YDR335W, strain msn5, hits give low values 0.991 | locus YDR392W, strain spt3, hits give low values 0.868 | locus YEL003W, strain gim4, hits give low values 0.982 | locus YEL037C, strain rad23, hits give low values 0.985 | locus YEL061C, strain CIN8 (second series), hits give low values 0.982 | locus YER015W, strain faa2, hits give low values 0.999 | locus YER016W, strain bim1, hits give low values 0.979 | locus YER111C, strain swi4, hits give low values 0.989 | locus YER155C, strain BEM2 (second series), hits give low values 0.969 | locus YFR010W, strain ubp6, hits give low values 0.993 | locus YGL167C, strain pmr1, hits give low values 0.982 | locus YGL173C, strain kem1, hits give low values 0.987 | locus YGL227W, strain vid30, hits give low values 0.993 | locus YGL240W, strain doc1, hits give low values 0.982 | locus YGL253W, strain hxk2, hits give low values 0.984 | locus YHR013C, strain ard1, hits give low values 0.954 | locus YHR027C, strain rpn1, hits give low values 0.996 | locus YHR030C, strain SLT2, hits give low values 0.958 | locus YHR079C, strain IRE1, hits give low values 0.961 | locus YHR142W, strain chs7, hits give low values 0.998 | locus YJL092W, strain hpr5, hits give low values 0.987 | locus YJL095W, strain BCK1 (second series), hits give low values 0.994 | locus YJL095W, strain BCK1, hits give low values 0.995 | locus YJL115W, strain asf1, hits give low values 0.986 | locus YJL129C, strain trk1, hits give low values 0.989 | locus YJL154C, strain vps35, hits give low values 0.986 | locus YJL164C, strain tpk1, hits give low values 1 | locus YJL166W, strain qcr8, hits give low values 0.996 | locus YJL187C, strain SWE1, hits give low values 1 | locus YJR066W, strain TOR1, hits give low values 0.93 | locus YKL160W, strain elf1, hits give low values 1.03 | locus YKR026C, strain gcn3, hits give low values 0.993 | locus YKR091W, strain srl3, hits give low values 0.995 | locus YLL001W, strain dnm1, hits give low values 0.98 | locus YLL026W, hits give low values 0.996 | locus YLL041C, strain sdh2, hits give low values 0.994 | locus YLR027C, strain aat2, hits give low values 0.999 | locus YLR113W, strain HOG1, hits give low values 0.976 | locus YLR221C, strain rsa3, hits give low values 1.02 | locus YLR258W, strain gsy2, hits give low values 0.982 | locus YLR262C, strain YPT6 (second series), hits give low values 1 | locus YLR320W, strain mms22, hits give low values 0.983 | locus YLR342W, strain FKS1, hits give low values 1 | locus YLR357W, strain rsc2, hits give low values 0.981 | locus YLR370C, strain arc18, hits give low values 0.996 | locus YLR384C, strain iki3, hits give low values 0.995 | locus YML120C, strain ndi1, hits give low values 1.01 | locus YMR058W, strain fet3, hits give low values 0.998 | locus YMR125W, strain sto1, hits give low values 0.979 | locus YMR129W, hits give low values 0.994 | locus YMR205C, strain PFK2, hits give low values 0.967 | locus YMR231W, strain pep5, hits give low values 0.993 | locus YNL071W, strain lat1, hits give low values 0.993 | locus YNL183C, strain NPR1, hits give low values 0.929 | locus YNL209W, strain ssb2, hits give low values 0.994 | locus YNL248C, strain rpa49, hits give low values 1.01 | locus YNL322C, strain KRE1 (second series), hits give low values 1 | locus YNR049C, strain mso1, hits give low values 0.985 | locus YOR001W, strain rrp6, hits give low values 1.02 | locus YOR070C, strain gyp1, hits give low values 0.992 | locus YOR080W, strain dia2, hits give low values 0.997 | locus YOR083W, strain WHI5, hits give low values 1.03 | locus YOR106W, strain vam3, hits give low values 1.02 | locus YOR231W, strain MKK1, hits give low values 0.972 | locus YOR265W, strain rbl2, hits give low values 0.989 | locus YOR270C, strain vph1, hits give low values 0.99 | locus YOR290C, strain snf2, hits give low values 0.916 | locus YPL051W, strain arl3, hits give low values 1.01 | locus YPL078C, strain atp4, hits give low values 1.01 | locus YPL106C, strain sse1, hits give low values 0.985 | locus YPL240C, strain hsp82, hits give low values 0.983 | locus YPL256C, strain CLN2, hits give low values 0.921
